Screens as filed in PubChem.
Hits are enriched below; roughly 3.8% of the tested compounds scored in any of these assays.
Nrf2 activator: activators of Nrf2 (ARE) signaling; Potency, µM (top dose mostly 46.1 µM), most hits filed as activators; AID 624171; AREc32 ARE-luciferase reporter (MCF7-derived line), luminescence, 24 h; 0.31% of 410,000 active; further: nearly all actives have a fitted effect of over 65% in size
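Each well held 1000 AREc32 cells, which were incubated with compound for 24 hr at 37 deg C after overnight attachment, and ARE reporter activity was quantified by firefly luciferase luminescence.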
IDH1 R132H inh: human IDH1 R132H inhibition; 0.093% of 390,000 active; AID 602179; O75874; IDH1-R132H enzyme, NADPH consumption, diaphorase/resazurin fluorescence; Potency, µM (doses to about 76.6 µM), most hits filed as inhibitors; further: nearly all actives have a fitted effect of over 65% in size
Target sequence (O75874 whole entry R132H, stated change not applied): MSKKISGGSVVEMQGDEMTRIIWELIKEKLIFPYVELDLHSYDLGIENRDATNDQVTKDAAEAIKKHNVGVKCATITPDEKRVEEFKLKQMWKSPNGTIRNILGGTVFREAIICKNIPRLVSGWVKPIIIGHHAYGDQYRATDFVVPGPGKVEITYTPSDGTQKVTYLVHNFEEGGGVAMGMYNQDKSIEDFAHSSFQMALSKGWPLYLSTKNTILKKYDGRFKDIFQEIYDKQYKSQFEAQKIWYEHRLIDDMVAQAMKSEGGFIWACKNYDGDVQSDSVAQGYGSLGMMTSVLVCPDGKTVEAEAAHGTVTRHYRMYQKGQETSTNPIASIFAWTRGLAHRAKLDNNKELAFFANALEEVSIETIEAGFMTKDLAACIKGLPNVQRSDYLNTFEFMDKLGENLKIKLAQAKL
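IDH1-R132H (0.5 ug/mL) preincubated 30 min with compound, then NADPH (0.016 mM) and alpha-KG (2 mM) added; 80 min at RT, pH 7.5. Remaining NADPH coupled via diaphorase/resazurin to fluorescence (540/590 nm); concentration-response curves normalized to no-enzyme control.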
A549 viability: counter-screen for Nrf2 inhibitors: cytotoxicity in A549 cells; Potency, µM (titrated, usually from 46 µM), actives largely listed as inhibitors; 0.16% of 390,000 active; AID 504648; A549 ARE-Fluc cells, CellTiter-Fluor viability, 18-24 h
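A549 ARE_Fluc cells in 5% FBS OPTI-MEM were exposed to compounds in concentration-response for 18-24 h at 37 deg C. Viability was read by CellTiter-Fluor fluorescence (Ex 405/Em 525) after 30 min, before the luciferase read.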
Nrf2 block: inhibitors of Nrf2 signaling; A549 ARE-Fluc reporter, luciferase luminescence, 18-24 h; 2.1% of 360,000 active; Potency, µM (top dose mostly 46 µM), most hits filed as inhibitors; further: nearly all actives have a fitted effect of over 60% in size
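Cells were seeded and rested 2 h, then exposed to compounds for 18-24 h. CellTiter-Fluor was read first as a viability measure. BugLite was added 15 min before the final luminescent read of ARE-luciferase activity in A549 cells.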
ELG1 DNA repair: ELG1-dependent DNA repair inhibition. HEK293T ELG1-luciferase reporter, luminescence, 16 h; DNA damage induced by 5-fluorouridine. Potency, µM (series often up to 46.1 µM), actives largely listed as inhibitors. 2.3% of 330,000 active; further: nearly all actives have a fitted effect of over 55% in size
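Quantitative HTS, concentration-response format. 2,000 cells/well co-treated with 5-fluorouridine and compound, 16 hr in 5% CO2 at 37 °C; ONE-Glo luminescence read after 30 min.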
Of the large screens only hits and unclear results are named; the others gave an inactive call. The call rests on the fitted dose curve; in most records, active means well fitted curve in the direction sought with a large enough effect; inconclusive means small, poorly fitted or top-dose-only effect, or another doubt; inactive means no such curve, though single readings can be large; an effect the other way counts as inactive or inconclusive.

O=C(Nc1ccccc1)C1=C[C@@H](c2csc3ccccc23)C[C@@H](OCc2ccc(CO)cc2)O1	Nrf2 block 16.4µM, ELG1 DNA repair inconclusive
O=C(Nc1ccc2c(c1)OCO2)c1ccc(Cl)c(S(=O)(=O)N2CCOCC2)c1	none
CC(=O)c1c(C)[nH]c(C(=O)OCc2csc(CC(=O)Nc3ccccc3C)n2)c1C	Nrf2 block inconclusive, ELG1 DNA repair 13µM
O=C(CN(Cc1ccco1)C(=O)CCC(=O)Nc1ccccn1)NCc1ccccc1	none
CSc1ncnc2ncn(C)c12	none (no result: ELG1 DNA repair)
CC1(C)C(=O)Nc2ccccc2N1C(=O)COC(=O)c1ccc(Cl)c(S(=O)(=O)NCc2ccccc2)c1	Nrf2 block inconclusive, ELG1 DNA repair 21µM
COc1ccc(N2CCN(Cc3nc4c(c(=O)[nH]c(=O)n4C)n3CCCc3ccccc3)CC2)cc1	ELG1 DNA repair 8.9µM
COc1cc(NC(=O)c2cc3c(s2)-c2ccccc2OC3)cc(OC)c1OC	Nrf2 block 21µM (no result: ELG1 DNA repair)
COc1ccc(-c2c3c(cc(C)[n+]2[O-])oc2ccc(OC)cc23)cc1	A549 viability inconclusive, Nrf2 block inconclusive, ELG1 DNA repair inconclusive
Cc1cccc(NC(=O)c2ccc(S(=O)(=O)NCc3cccnc3)cc2)c1	Nrf2 block 12µM, ELG1 DNA repair 15µM
O=C(CSc1nnc(-c2c[nH]c3ccccc23)o1)N(Cc1ccccc1)c1ccc(F)cc1	A549 viability inconclusive, Nrf2 block 18µM, ELG1 DNA repair 21µM
Cc1ccc(S(=O)(=O)Nc2ccc(S(=O)(=O)Nc3cc(C)nc(C)n3)cc2)cc1	Nrf2 block inconclusive
CCOC(=O)C1=C(C)NC(C)=C(C(=O)OCC)C1C(=O)OCC(=O)N1c2ccccc2CC1C (stereo not drawn)	ELG1 DNA repair 23µM
O=C(CSc1ccc(F)cc1)N1CCOCC1	none
CC(C)(C)OC(=O)N1CCCC(C(=O)Nc2cccc(C(=O)NCCCc3ccccc3)c2)C1 (stereo not drawn)	Nrf2 block inconclusive (no result: ELG1 DNA repair)
O=[S+]([O-])(c1c(F)cccc1F)N1CCN([S+](=O)([O-])c2c(F)c(F)c(F)c(F)c2F)CC1	none (no result: Nrf2 activator, IDH1 R132H inh, ELG1 DNA repair)
CCN1C/C(=C\c2cccc([N+](=O)[O-])c2)C(=O)/C(=C/c2cccc([N+](=O)[O-])c2)C1	Nrf2 activator inconclusive, ELG1 DNA repair 3.3µM
COc1cc2ncnc(NCCc3ccccc3)c2cc1OC	Nrf2 block 23µM, ELG1 DNA repair inconclusive
COc1ccc(C2=Nn3c(nnc3-c3cccnc3)SC2)cc1	none
CSCCNC(=O)C1(C)CCN1C(=O)c1cc(C)n(C)n1 (stereo not drawn)	none (no result: IDH1 R132H inh, A549 viability, Nrf2 block, ELG1 DNA repair)
CCCn1c(N)c(C(=O)CN(C)CC(=O)Nc2c(Cl)cccc2Cl)c(=O)[nH]c1=O	Nrf2 block inconclusive, ELG1 DNA repair inconclusive
N/C(=N\OC(=O)c1cccc(F)c1)c1ccccc1	Nrf2 activator 11µM, Nrf2 block inconclusive, ELG1 DNA repair inconclusive
Cc1ccccc1OCC(=O)N/N=C/c1ccc([N+](=O)[O-])o1	Nrf2 block inconclusive, ELG1 DNA repair inconclusive
Cc1c(C(=O)NCc2cccnc2)oc2ccc(S(=O)(=O)N3CCCCC3)cc12	Nrf2 block inconclusive, ELG1 DNA repair 5.8µM
COC(=O)c1ccc(COc2ccc(/C=N/NC(N)=S)cc2)o1	ELG1 DNA repair 15µM
CC(NCC(=O)NC(=O)NCCC1=CCCCC1)c1ccc(S(N)(=O)=O)cc1 (stereo not drawn)	none (no result: ELG1 DNA repair)
Cc1ccc(NS(=O)(=O)c2ccc(NC(=O)CN(c3cc([N+](=O)[O-])ccc3C)S(C)(=O)=O)cc2)c(C)c1	A549 viability inconclusive, Nrf2 block 9.2µM, ELG1 DNA repair inconclusive
Oc1ccc(C=NNc2ccccn2)c(O)c1	Nrf2 block inconclusive (no result: ELG1 DNA repair)
COc1ccc(OC)c(/C=N\NC(=O)c2cc3c(ccc4ccccc43)o2)c1	ELG1 DNA repair 16.4µM
Cc1ccccc1C(=O)N/N=C/c1ccc([N+](=O)[O-])s1	Nrf2 block 10.3µM, ELG1 DNA repair inconclusive
CS(=O)(=O)c1ccc(C(=O)Nc2cc(-c3ccccc3)nn2-c2ccccc2)cc1	Nrf2 block 15µM
COc1ccc([N+](=O)[O-])cc1NC(=O)c1ccco1	Nrf2 activator 3.2µM
O=C(NC1CCCC1)C1c2ccccc2OCC(=O)N1CCc1ccccc1 (stereo not drawn)	none (no result: IDH1 R132H inh, A549 viability, Nrf2 block, ELG1 DNA repair)
Cc1ccc(C(=O)c2cnc3cc4c(cc3c2S(=O)(=O)c2ccccc2)OCCO4)cc1	Nrf2 activator 12.6µM, Nrf2 block inconclusive, ELG1 DNA repair inconclusive
COc1cccc(C(=O)NC(=S)Nc2ccc(N3CCCC3)cc2)c1	none (no result: Nrf2 block)
CCN(CC)S(=O)(=O)c1ccc2c(c1)C(=NO)c1cc(S(=O)(=O)N(CC)CC)ccc1-2	ELG1 DNA repair 7.3µM
Cc1cc(C)cc(OCC(=O)N/N=C/c2ccc([N+](=O)[O-])o2)c1	A549 viability inconclusive, Nrf2 block 21µM, ELG1 DNA repair inconclusive
O=C(CCl)Nc1nc(-c2ccco2)c(-c2ccco2)s1	Nrf2 activator 11µM, IDH1 R132H inh inconclusive
Fc1ccc(-n2nnnc2-c2cnc(-c3cccs3)nc2C(F)(F)F)cc1	A549 viability inconclusive, Nrf2 block 15µM, ELG1 DNA repair 21µM
CC1(C)O[C@@H]2C[C@H]3[C@@H]4C[C@H](F)C5=CC(=O)C=C[C@]5(C)[C@@]4(F)[C@@H](O)C[C@]3(C)[C@]2(C(=O)CO)O1	Nrf2 block inconclusive
Cc1cc2c(s1)c1cnn(Cc3cccc(F)c3)c(=O)c1n2C	none (no result: Nrf2 activator, IDH1 R132H inh, ELG1 DNA repair)
COc1cc(OC)c(NC(=O)Nc2cccc(OCc3cc(=O)n4ccccc4n3)c2)cc1Cl	none (no result: Nrf2 block, ELG1 DNA repair)
CCOc1ccccc1NC(=O)CN(C)S(=O)(=O)c1ccc2nc(C)sc2c1	none (no result: IDH1 R132H inh, ELG1 DNA repair)
Cn1c(=O)n(C)c2cc([N+](=O)[O-])c(N3CCN(C(=O)c4ccccc4Br)CC3)cc21	A549 viability inconclusive, Nrf2 block 18µM, ELG1 DNA repair inconclusive
Cn1c(N)c(C(=O)COC(=O)c2cc(S(=O)(=O)NCc3ccccc3)ccc2O)c(=O)n(C)c1=O	none (no result: ELG1 DNA repair)
COc1ccc(NS(=O)(=O)c2ccc3c(c2)CCC(=O)N3)cc1	none (no result: Nrf2 activator, IDH1 R132H inh, ELG1 DNA repair)
CC(C)=CCC/C(C)=C/CNC(=O)C[C@H]1C[C@H](C(=O)N2CCCCC2)[C@@]2(CCc3ccccc3)c3[nH]c4cc(-c5ccco5)ccc4c3CCN2C1=O	none
CC(=O)NCCCN(Cc1ccc(Cl)c(Cl)c1)c1ccc(Br)cn1	Nrf2 block inconclusive (no result: Nrf2 activator, IDH1 R132H inh, ELG1 DNA repair)
CSC1=C(C#N)C(c2ccc(Cl)cc2)C2=C(CC(C)(C)CC2=O)N1 (stereo not drawn)	Nrf2 block inconclusive, ELG1 DNA repair 18.4µM
COC(=O)c1c(/N=C/N(C)C)sc2c1CCN(c1ncc(C(F)(F)F)cc1Cl)C2	ELG1 DNA repair 18µM
O=C(c1ccco1)N1CCN(C(=O)c2cnn3c2NC(c2cccs2)CC3C(F)(F)F)CC1 (stereo not drawn)	ELG1 DNA repair inconclusive
